From PubChem BioAssay AID720597 (Broad Institute, 2013) come the findings set out here.

Entries with a potency or affinity are not part of this list. Activity calls are given as the source filed them.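 How the source made its calls: active means fitted half-maximal dose no more than twice the top valid tested dose, for compounds that lower signal; inconclusive means fit invalid, or curve flat with activity between -70 and -30; inactive means potency past limit, curve flat within ±30, or signal increasing.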

Sequence of NAD-dependent protein deacylase sirtuin-5, mitochondrial (Homo sapiens) (Q9NXA8 whole entry, looked up): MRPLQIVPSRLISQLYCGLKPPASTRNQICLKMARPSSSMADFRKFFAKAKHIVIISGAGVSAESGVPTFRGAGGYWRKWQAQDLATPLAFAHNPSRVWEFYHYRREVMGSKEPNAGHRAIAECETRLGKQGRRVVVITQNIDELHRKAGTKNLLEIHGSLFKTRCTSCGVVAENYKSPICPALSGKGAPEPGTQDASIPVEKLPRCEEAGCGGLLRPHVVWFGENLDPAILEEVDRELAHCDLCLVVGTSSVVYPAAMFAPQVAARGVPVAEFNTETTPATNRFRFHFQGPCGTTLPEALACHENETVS

The assay addresses NAD-dependent protein deacylase sirtuin-5, mitochondrial (Homo sapiens) (UniProt Q9NXA8). The experiment in a line: SIRT5 deacylase inhibitors, dose response, biochemical, fluorescence imaging, cherry-pick, set 6 (AID 720597).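 Further: lower AMC signal can also come from blocking the trypsin step.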 The conditions noted are these: Purified SirT5, succinyl-peptide-AMC/trypsin fluorescence; series mostly up to 15 µM.
As to `COc1ccc(S(=O)(=O)Nc2ccc3c(c2)C(=O)N([C@@H](C)CO)C[C@H](C)[C@@H](CN(C)Cc2ccc(C(F)(F)F)cc2)OCCCC[C@H](C)O3)cc1`, the result was inactive. Turning to `COc1ccc(S(=O)(=O)N(C)C[C@H]2OCCCC[C@H](C)Oc3ccc(NS(=O)(=O)c4ccc(F)cc4)cc3C(=O)N([C@@H](C)CO)C[C@@H]2C)cc1`, the call was inactive. `Cc1ccc(S(=O)(=O)N(C)C[C@@H]2OCCCC[C@H](C)Oc3ccc(NS(=O)(=O)c4ccc(Cl)cc4)cc3C(=O)N([C@@H](C)CO)C[C@H]2C)cc1`: the result was inactive. For the molecule `CS(=O)(=O)N(CC(=O)NC1CCCC1)c1cccc(F)c1`, the molecule was classed as inactive.

As to `COc1ccc([Si](C)(C)[C@@H]2[C@@H](CCO)O[C@]3(C(=O)N(Cc4cccc(NC(C)=O)c4)c4ccccc43)[C@H]2C)cc1`, the result was inactive.

For the molecule `C[C@@H]1CN([C@H](C)CO)C(=O)c2cccc(NC(=O)c3ccncc3)c2O[C@H]1CN(C)S(C)(=O)=O`, the outcome was inactive. For `C[C@@H]1CN([C@@H](C)CO)C(=O)c2cc(-c3cccc(F)c3)cnc2O[C@H]1CN(C)C(=O)Nc1cc(F)ccc1F`, the molecule was classed as inactive. As to `CCCNC(=O)N1[C@H](CO)[C@@H](c2ccccc2)C12CN(C(=O)CC1CC1)C2`, the result was inactive. With `C/C=C/c1ccc([C@@H]2[C@H](CO)N(CC3CC3)C23CN(S(=O)(=O)CC)C3)cc1`, the molecule was called inactive. Regarding `Cc1ccc(S(=O)(=O)N(C)C[C@H]2OCCCC[C@@H](C)Oc3ccc(NS(=O)(=O)c4ccc(Cl)cc4)cc3C(=O)N([C@@H](C)CO)C[C@@H]2C)cc1`, the molecule was called inactive.
